The results in this text go back to PubChem BioAssay.

For test [1], the target named is NAD(+) hydrolase SARM1 (Homo sapiens) (UniProt Q6SZW1). The test is described as follows: blocking NAD cleavage by SARM1 SAM-TIR – cell lysate, NAD-Glo luminescence (AID 1508614;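 active means compound whose remaining NAD level is above about 45 nM, limit read from the data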). The conditions noted are these: SAM-TIR HEK293T lysate NADase, at 1 µM, stronger effect = higher value.
The target of test [2] is Mitogen-activated protein kinase 7 (Homo sapiens) (UniProt Q13164). Description: Gal4-ERK5 driven luciferase induction – cell-based, HTS, primary screen (AID 1508626;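 active means luciferase signal above three times the same-plate solvent-only control wells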;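 further: luciferase driven by Gal4-ERK5 fusion binding five Gal4 sites before minimal TATA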). Conditions: HeLa Gal4-ERK5 transactivation, 18 h, at 5 µM, stronger effect = higher value.
Mitogen-activated protein kinase 7 (Homo sapiens), sequence (Q13164 whole entry, looked up, the tested form may be a part): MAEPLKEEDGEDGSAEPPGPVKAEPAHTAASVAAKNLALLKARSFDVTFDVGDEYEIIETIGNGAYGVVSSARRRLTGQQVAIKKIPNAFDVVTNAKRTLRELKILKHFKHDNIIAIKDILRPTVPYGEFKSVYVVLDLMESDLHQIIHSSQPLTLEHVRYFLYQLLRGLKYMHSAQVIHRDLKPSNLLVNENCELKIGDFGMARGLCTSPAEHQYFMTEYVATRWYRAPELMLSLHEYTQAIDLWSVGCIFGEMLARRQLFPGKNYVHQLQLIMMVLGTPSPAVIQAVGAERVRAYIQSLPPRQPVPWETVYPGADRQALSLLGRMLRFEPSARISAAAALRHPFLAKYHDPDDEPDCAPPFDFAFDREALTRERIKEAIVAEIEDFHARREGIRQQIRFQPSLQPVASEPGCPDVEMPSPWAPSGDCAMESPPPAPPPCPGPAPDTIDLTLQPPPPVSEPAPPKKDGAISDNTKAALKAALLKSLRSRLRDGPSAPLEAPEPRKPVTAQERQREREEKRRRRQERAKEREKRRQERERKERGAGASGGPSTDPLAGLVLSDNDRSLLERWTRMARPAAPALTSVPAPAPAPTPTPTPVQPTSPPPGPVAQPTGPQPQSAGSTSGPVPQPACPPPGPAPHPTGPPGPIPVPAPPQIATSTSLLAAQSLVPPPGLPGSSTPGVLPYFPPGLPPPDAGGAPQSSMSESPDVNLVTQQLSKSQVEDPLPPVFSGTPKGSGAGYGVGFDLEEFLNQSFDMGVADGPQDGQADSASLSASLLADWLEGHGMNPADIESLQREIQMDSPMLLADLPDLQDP
A short description of test [3]: growth inhibition, single agent or in combination, cell-based, chromothripsis tumors, cisplatin or BGB combos (AID 1671449).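 Further: cells exposed for 96 hours; 0% = vehicle DMSO and 100% = killing by high DMSO.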 The conditions noted are these: LFS_MB_P medulloblastoma cells.
Test [4] can be described thus: growth inhibition, single agent and combos, cell-based, chromothripsis tumors, cisplatin or BGB combos (AID 1671450).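 Further: cells exposed to compound for four days; 0% = vehicle DMSO and 100% = cell killing by high DMSO.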 Conditions: HDN33 neuroblastoma cells, stronger effect = higher value.
Test [5] in a line: growth inhibition, single agents and combos, ICB984, cell-based, cisplatin or BGB combos, synergistic combos for chromothripsis tumors (AID 1671451; call rule not given here;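 further: cells exposed for 96 hours before readout; 0% = vehicle DMSO and 100% = killing by high DMSO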). Conditions: ICB984 medulloblastoma cells, drug combinations, stronger effect = higher value.
The nature of test [6]: growth inhibition, single agents and combos, LFS_MB_1R, cell-based, cisplatin or BGB combos, synergistic combos for chromothripsis tumors (AID 1671452).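 Further: cells exposed for 96 hours before readout.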 The conditions noted are these: LFS_MB_1R medulloblastoma cells, stronger effect = higher value.
Test [7] is described as follows: growth inhibition, single agents and combos, HTB85, cell-based, BGB or cisplatin IC20 combos, synergistic combos for chromothripsis tumors (AID 1671453).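 Further: cells exposed for 96 hours before readout; 0% = vehicle DMSO and 100% = high DMSO killing control.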 The conditions noted are these: HTB85 osteosarcoma cells, drug combinations, stronger effect = higher value.
Test [8] in a line: growth inhibition, single agents and combos, CRL2098, cell-based, BGB or cisplatin IC20 combos, synergistic combos for chromothripsis tumors (AID 1671454).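 Further: cells exposed for 96 h before readout; 0% = vehicle DMSO and 100% = killing by high DMSO.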 Conditions: CRL2098 osteosarcoma cells, drug combinations, stronger effect = higher value.
Test [9] can be described thus: growth inhibition, single agents and combos, HD-MB03, cell-based, BGB or cisplatin IC20 combos, synergistic combos for chromothripsis tumors (AID 1671455; in the data active means inhibition above about 83%;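 further: 0% = vehicle DMSO and 100% = high DMSO as cytotoxic control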). Conditions: HD-MB03 medulloblastoma cells, stronger effect = higher value.
Test [10] is described as follows: growth inhibition, single agents and combos, UWB1.289, cell-based, BGB or cisplatin combos, synergistic combos for chromothripsis tumors (AID 1671456).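 Further: cells exposed to compound for four days; 0% = vehicle DMSO and 100% = killing by high DMSO.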 Conditions: UWB1.289 ovarian carcinoma cells, stronger effect = higher value.
Test [11] in a line: growth inhibition, single agents and combos, LFS_MB_2R, cell-based, cisplatin combos, synergistic combos for chromothripsis tumors (AID 1671457).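 Further: cells exposed to compound for four days before readout.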 Conditions: LFS_MB_2R medulloblastoma cells, stronger effect = higher value.
The nature of test [12]: growth inhibition, MDA-MB-436, cell-based, BGB or cisplatin combos, synergistic combos for chromothripsis tumors (AID 1671458; call rule not given here;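 further: cells exposed for 96 hours; 0% = vehicle DMSO and 100% = killing by high DMSO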). Conditions: MDA-MB-436 breast carcinoma growth inhibition, drug combinations, stronger effect = higher value.
Test [13] is described as follows: UWB1.289_BRCA1 ovarian cancer growth, cell-based, BGB or cisplatin combinations (AID 1671459). The conditions noted are these: UWB1.289 BRCA1 ovarian carcinoma, drug combinations, stronger effect = higher value.
Test [14] is described as follows: drug combination toxicity in non-malignant astrocytes – cell-based, BGB or cisplatin IC20 combos, cytotoxicity control for chromothriptic childhood tumor combination screen (AID 1671460).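 Further: cells exposed to compounds for 96 hours before viability readout; 0% = vehicle and 100% = killing control.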 The conditions noted are these: Human astrocytes, viability inhibition, drug combinations, at 0.5 µM, stronger effect = higher value.
A short description of test [15]: BT084 cell growth, single and combined drugs, ICGC_MB145, cisplatin and BGB IC40 combos (AID 1671461).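 Further: cells exposed to drugs for 96 hours; 0% = vehicle DMSO and 100% = high DMSO full killing control.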 The conditions noted are these: BT084 medulloblastoma cells, drug combinations, stronger effect = higher value.
Test [16] is described as follows: RCMB18 cell growth, single agent and combined, cisplatin and BGB IC40 combos (AID 1671462).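 Further: cells exposed to compound for four days.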 The conditions noted are these: RCMB18 medulloblastoma cells, stronger effect = higher value.
Test [17] can be described thus: CRL1545 cell growth, single agent and combined, cisplatin and BGB IC20 combos (AID 1671464).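 Further: cells exposed to compound for 96 hours before readout; 0% = vehicle DMSO and 100% = high DMSO killing control.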 The conditions noted are these: CRL1545 osteosarcoma cells, stronger effect = higher value.
Test [18] in a line: galactose survival enhancers in mitochondrial complex I cybrids – cell-based, galactose medium, ATP luminescence, primary screen (AID 1645843;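 active means z-score of at least 1.8 in each of two replicates, scored against plate mean and spread of sample wells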;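 further: positive z means more ATP and so rescue of galactose-driven cybrid death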). Conditions: complex I mutant cybrid cells, 72 h, stronger effect = higher value.
Where [19] appears, read: measured here: combination with BGB IC40, at 0.05 µM.
Where [20] appears, read: measured here: with BGB IC20 combination, at 0.5 µM.
[21] abbreviates: measured here: with cisplatin IC20 combination, at 0.5 µM.
The mark [22] stands for this setting: measured here: combination with cisplatin, at 0.5 µM.
[23] abbreviates: measured here: combination with cisplatin, at 5 µM.

Structures are written as SMILES. Where “and” joins values, the source holds several entries; their conditions need not be identical. Equal values may be shown once. The source holds several records for some structures; these can differ, active in one and inactive in another. Calls of active or inactive are those of the source. Unless noted, no stated cut-off is given here; in the data, active means inhibition above about 80%; inactive means the rest.

NAD(+) hydrolase SARM1 (Homo sapiens), sequence (Q6SZW1 whole entry, looked up, the tested form may be a part): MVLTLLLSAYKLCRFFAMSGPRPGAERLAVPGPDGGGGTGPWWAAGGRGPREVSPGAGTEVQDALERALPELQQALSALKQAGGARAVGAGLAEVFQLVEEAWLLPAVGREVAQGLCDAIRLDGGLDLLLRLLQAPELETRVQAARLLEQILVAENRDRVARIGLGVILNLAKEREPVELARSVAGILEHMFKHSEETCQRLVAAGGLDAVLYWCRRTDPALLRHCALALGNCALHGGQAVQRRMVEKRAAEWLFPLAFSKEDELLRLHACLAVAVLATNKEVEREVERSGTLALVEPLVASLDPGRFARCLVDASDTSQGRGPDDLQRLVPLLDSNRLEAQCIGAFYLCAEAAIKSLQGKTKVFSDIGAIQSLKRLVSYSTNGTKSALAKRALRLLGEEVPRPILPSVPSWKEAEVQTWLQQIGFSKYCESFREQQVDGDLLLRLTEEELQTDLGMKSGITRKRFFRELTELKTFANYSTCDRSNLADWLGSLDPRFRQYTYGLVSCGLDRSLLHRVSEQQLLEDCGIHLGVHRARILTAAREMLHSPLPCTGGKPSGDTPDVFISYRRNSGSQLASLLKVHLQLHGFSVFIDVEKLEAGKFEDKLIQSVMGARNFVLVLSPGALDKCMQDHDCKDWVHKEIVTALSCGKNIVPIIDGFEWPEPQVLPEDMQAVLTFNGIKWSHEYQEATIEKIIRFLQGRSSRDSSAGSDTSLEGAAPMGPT

As to `CC1CCc2cc(F)cc3c(=O)c(C(=O)O)cn1c23` (stereo not drawn), in [1], the remaining NAD is 10 nM (inactive). Further, the luciferase signal in test [2] was 60 AU (inactive). Also, the inhibition in test [3] (at 0.5 µM, stronger effect = higher value) was 39.2% (inactive) and -31.9% (inactive); in test [3] (measured here: combination with BGB IC20, at 0.005 µM), -29.5% and 27.9%; in test [3] (measured here: combination with BGB IC40, at 0.005 µM), -17.3% and 13.7%; in test [3] (setting [19]), -16.4% and 38.8%; in test [3] (measured here: combination with cisplatin, at 0.5 µM, stronger effect = higher value), 98.2% and -27%; in test [3] (measured here: combination with cisplatin, at 5 µM, stronger effect = higher value) it was -36.8% and -23.2%. The inhibition was -3.97% and 10% in [4] (BGB combo, at 5 µM); 3.55% (inactive) and 8.84% (inactive) in test [4] (at 0.5 µM); 2.48% and 8.76% in [4] (cisplatin combo, at 5 µM); 18.5% and 19.1% in [4] (setting [20]); -0.119% and -5.91% in [4] (setting [21]); 0.699% and -7.13% in test [4] (single agent, at 5 µM). In addition, the inhibition in test [5] (BGB IC20 combo, at 0.005 µM) was -7.37% and -18.9%; in test [5] (BGB IC40 combo, at 0.005 µM) it was -12.9% and -43.9%; in test [5] (BGB IC40 combo, at 0.05 µM), -20% and -12.5%; in test [5] (at 0.5 µM), -19.2% (inactive) and -16.4% (inactive); in test [5] (cisplatin combo, at 0.05 µM), -20% and -16.9%; in [5] (cisplatin combo, at 0.5 µM), -31% and -15.5%. Also, the inhibition in [5] (cisplatin combo, at 5 µM) is -18.9% and -31.7%; in test [5] (measured here: 5 uM single agent, at 5 µM), -15.3% and -14.5%; in test [6] (at 0.5 µM) it was -3.56% (inactive) and 7.41% (inactive); in [6] (setting [19]) it was -7.45% and -3.94%; in [6] (setting [22]), 23.1% and 16.6%; in [6] (setting [23]), 7.04% and -25.3%. Besides, the inhibition in test [7] (at 0.5 µM) is -21.3% (inactive) and 5.14% (inactive); in test [7] (measured here: with BGB IC20, at 0.5 µM), -53.3% and -0.618%; in test [7] (measured here: with BGB IC20, at 5 µM), -33.8% and -1.4%; in test [7] (measured here: with cisplatin IC20, at 0.5 µM), -16.2% and -0.916%; in [7] (measured here: with cisplatin IC20, at 5 µM) it was -23.6% and -6.11%; in [7] (single agent, at 5 µM), -1.52% and 15.2%. The inhibition was -7.35% (inactive) and -5.05% (inactive) in test [8] (at 0.5 µM); 15.7% and -0.776% in test [8] (measured here: combination with BGB at IC20, at 0.5 µM); -17.1% and 17.1% in [8] (measured here: combination with cisplatin at IC20, at 0.5 µM); -4.42% (inactive) and 1.31% (inactive) in test [9] (at 0.5 µM); -11.9% and -3.2% in [9] (measured here: combo with BGB at IC20, at 0.5 µM); 7.79% and 0.674% in [9] (measured here: combo with cisplatin at IC20, at 0.5 µM). Moreover, the inhibition in [10] (at 0.5 µM) was 2.76% (inactive) and 0.5% (inactive); in [10] (measured here: inhibition with BGB combination, at 0.05 µM), -16.2% and 1.75%; in test [10] (measured here: inhibition with cisplatin combination, at 0.05 µM), -12.2% and 4%; in test [11] (at 0.5 µM) it was -19.5% (inactive) and -4.64% (inactive); in test [11] (setting [22]), -15.1% and -2.74%; in [11] (setting [23]), -12% and -9.68%. Besides, the inhibition was -12.1% (inactive) and -0.02% (inactive) in [12] (at 0.5 µM); -17.3% and -1.89% in test [12] (measured here: BGB combination, at 0.5 µM); -23.6% and -8.65% in [12] (measured here: BGB combination, at 5 µM); -18.1% and 1.92% in test [12] (measured here: cisplatin combination, at 0.5 µM); -8.63% and -4.96% in test [12] (measured here: cisplatin combination, at 5 µM); 7.3% and -2.65% in test [13] (BGB combination, concentration series, at 5 µM). Besides, the inhibition in [13] (at 0.5 µM) was 0.71% (inactive) and -0.93% (inactive); in test [13] (cisplatin combination, concentration series, at 5 µM), 1.53% and -5.02%; in test [14], 7.24% (inactive) and 2.53% (inactive); in test [14] (measured here: combo with BGB IC20), 6.98% and 4.66%; in test [14] (measured here: combo with cisplatin IC20), 1.25% and 9.82%; in test [15] (at 0.5 µM) it was -21.2% (inactive) and 2.68% (inactive). Further, the inhibition in test [15] (cisplatin combination, at 0.5 µM) is -37.8% and -1.29%; in [15] (cisplatin combination, at 5 µM), -84.9% and -4.5%; in test [15] (measured here: BGB IC40 combination 0.05 uM, at 0.05 µM), 25.8% and 24.3%; in test [15] (single agent, at 5 µM), -17% and 4.9%; in test [16] (at 0.5 µM) it was -15.1% (inactive) and 7.22% (inactive); in test [16] (cisplatin combo, at 5 µM) it was -26.9% and 25%. Besides, the inhibition in [16] (measured here: BGB IC40 combination, at 0.05 µM) was -11.2% and -0.956%; in test [16] (setting [22]), -23.8% and 30.6%; in test [16] (single agent, at 5 µM), -29.1% and -22.6%; in test [17] (at 0.5 µM), -14.4% (inactive) and -0.92% (inactive); in [17] (setting [20]) it was 1.08% and -21.3%; in [17] (setting [21]), -22.2% and 9.24%. The inhibition in [17] (single agent, at 0.05 µM) is 22.2% and 18.9%; in test [17] (single agent, at 5 µM), 6.9% and 9.8%.
For the compound `CCCCCN(CCCCC)C(=O)C(CCC(=O)O)NC(=O)c1ccc(Cl)c(Cl)c1` (stereo not drawn), the remaining NAD in [1] was 10 nM (inactive). For the same compound, the z-score in test [18] is 2.69 (active) and 0.255 (inactive).
As to `C[C@H]1O[C@@H](n2cc(F)c(=O)[nH]c2=O)[C@H](O)[C@@H]1O`, the remaining NAD in test [1] is 10 nM (inactive). The z-score in test [18] is 0.64 (inactive) and -0.08 (inactive).
On to `O=C(c1ccc(F)cc1)C1CCN(CCn2c(=O)[nH]c3ccccc3c2=O)CC1`, for which the remaining NAD in test [1] is 10 nM (inactive). Further, in test [18], the z-score is 0.47 (inactive) and 0.155 (inactive) and 0.975 (inactive).
As for `NC(N)=NC(=O)Cc1c(Cl)cccc1Cl`, in [1], the remaining NAD was 10 nM (inactive). The z-score in test [18] is -0.06 (inactive) and -0.17 (inactive) and -0.035 (inactive).

As usually defined, the inhibition is the relative decrease from the control value, in per cent.
